Assay outcomes: PubChem BioAssay, several laboratories
In the library only some 4.1% were active in any assay of this set; here they are far more common.
PolyA inhibitor: inhibitors of polyadenylation in S. cerevisiae. S. cerevisiae SKY197-pL101 polyadenylation reporter, beta-gal luminescence; efflux-impaired pdr1/pdr3 knockout yeast; score 100 = 6 SD above DMSO. activity score, % at 12 µM. 300,000 tested, 0.02% active. AID 1875;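 active = lowest replicate activity score at least 50, where 100 means six control SD above control mean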;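 also: yeast exposed to compound for 9 h at 30 °C; higher score means more reporter readthrough which indicates perturbed polyadenylation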
CaV13 ICDI inh: Disruptors of the CACNA1D IQ motif to Ca2+-dependent inactivation inhibitor domain association, primary screening, Förster resonance energy transfer in intact living …. AID 743397. HEK cells, CFP/YFP FRET ICDI-IQ, plate reader, 10 min; percent FRET-ratio fall versus neutral wells. 340,000 tested, 0.098% active. inhibition, % at 12.3 µM;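 active = mean replicate inhibition of at least 30% and at least 1% of replicates passing that level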
IDE inh: inhibitors of human insulin-degrading enzyme in cells | P14735 | HEK cells, FAbetaB cleavage, fluorescence polarization | inhibition, % at 5.59 µM | 320,000 tested, 0.41% active | AID 434962;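 active = percent inhibition above the average of all tested compounds plus 3 SD, set per screening campaign, cut at about 16% in these data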;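 also: IDE supplied by intact live HEK cells; FP after avidin binding of uncleaved biotin substrate so inhibition keeps polarization high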
ALR H2O2 inh: blocks human ALR sulfhydryl oxidase activity. purified ALR, DTT oxidation, H2O2 HRP-luminol luminescence. inhibition, % (no concentration beside the values). AID 485317. 290,000 tested, 3.8% active;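 active = mean replicate inhibition above about 79%, with every replicate also reaching it, limit read from the data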
Target sequence (P55789 whole entry, looked up): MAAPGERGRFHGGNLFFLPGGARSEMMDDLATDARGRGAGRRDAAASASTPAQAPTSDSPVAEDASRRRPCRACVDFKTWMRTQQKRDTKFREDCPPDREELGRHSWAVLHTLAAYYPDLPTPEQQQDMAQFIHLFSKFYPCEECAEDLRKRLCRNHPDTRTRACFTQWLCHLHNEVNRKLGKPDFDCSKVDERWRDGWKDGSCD
IDE act: activators of human insulin-degrading enzyme in cells; P14735; HEK cells, FAbeta-B cleavage, fluorescence polarization; 0% vehicle, 100% cell-free pure enzyme wells; activation, % at 5.96 µM; 340,000 tested, 0.073% active; AID 493087;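 active = activation above the mean of all tested compounds plus 3 SD, set per screening campaign, cut at about 17% in these data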
PfM18AAP inh: PfM18AAP enzyme inhibition; inhibition, % at 7.35 µM; recombinant PfM18AAP, H-Glu-NHMec fluorogenic cleavage; 290,000 tested, 1.2% active;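 active = inhibition above the campaign mean inhibition over all tested compounds plus 3 SD, cut at about 28% in these data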
Each line names hits and unclear results; the compound was inactive in the other large screens.

Cc1cc(NC(=O)CSCC(=O)Nc2ccc(C)c(C)c2)no1	none (no result: PolyA inhibitor, PfM18AAP inh)
CCc1ccc(CC(=S)N2CCOCC2)cc1	none
COc1ccc2cc(C(=O)NCc3ccco3)c(=O)oc2c1	none (no result: CaV13 ICDI inh)
c1ccc(CN2CCC3(CC2)Nc2ccccc2CO3)cc1	none
CC(C)C(=O)N1CCN(c2ccccc2N)CC1	ALR H2O2 inh 98.6
Cc1nnc(SCC(=O)NC2CC2)n1CC1CCCO1 (centres undefined)	none
CCCCc1nc(N2CCOCC2)c(C#N)c2c1COC(C)(C)C2	ALR H2O2 inh 100
Cc1cccc(C)c1NC(=O)C/C(N)=N/O	none
O=C(NCc1cccc(Cl)c1)c1ccc2c(c1)OCCO2	none
COc1ccc(/C=N/NC(=O)C(=O)/C=C2\NC3(CCCC3)Cc3ccccc32)cc1	none
COc1cc(/C=N/N=C2/C(=O)Nc3ccccc32)cc(OC)c1O	ALR H2O2 inh 95
Cc1cccc(C(=O)NCCN2CCOCC2)c1[N+](=O)[O-]	IDE act 28 (no result: ALR H2O2 inh)
COc1ccc(-c2nc(CSCC(=O)NC3CCCC3)c(C)o2)cc1OC	ALR H2O2 inh 98.8
O=[N+]([O-])c1ccc2[nH]c3c(c2c1)CCCC3	ALR H2O2 inh 97.9
CCN(CC)c1ccc2c(C)c(Cl)c(=O)oc2c1	CaV13 ICDI inh active
O=C(OCCCN1CCOCC1)c1ccc(O)c(O)c1	ALR H2O2 inh 98.7, PfM18AAP inh 43.6
COc1ccc(N2CSC3=C(C#N)C(c4cccs4)CC(=O)N3C2)cc1 (centres undefined)	PfM18AAP inh 43
Cc1cccc(-c2oc3ccccc3c2C#CCCO)c1	none
O=C(CN1CCN(c2ccc(F)cc2)CC1)N(C1CCCC1)C1CCS(=O)(=O)C1 (centres undefined)	none (no result: PolyA inhibitor, ALR H2O2 inh, PfM18AAP inh)
CCOc1cc(/C=N\Nc2ncc(F)c(N3CCOCC3)n2)ccc1Oc1nc(Cl)ncc1F	none
CCCn1c(SCC(=O)Nc2ccccc2Cl)nc(O)cc1=O	none (no result: PolyA inhibitor, IDE inh, ALR H2O2 inh, PfM18AAP inh)
CCN(CC)c1ccc(NC(=O)C2CCCN(S(=O)(=O)c3cccnc3)C2)c(C)c1 (centres undefined)	ALR H2O2 inh 99, PfM18AAP inh 28
COc1ccc(Br)cc1C(=O)Nc1ccc(O)cc1	ALR H2O2 inh 99
CN(C)c1ccc(NC(=O)Oc2ccccc2)cc1	ALR H2O2 inh 97
C=CCNC(=O)COC(=O)c1ccc(Sc2nncn2C)c([N+](=O)[O-])c1	none
Cc1nnc(NC(=O)c2ccc(S(=O)(=O)C(F)F)cc2)s1	none
CCOc1cc(C(=O)OCc2cccc(OC)c2OC)ccc1OCC(=O)N1CCOCC1	none (no result: PfM18AAP inh)
COc1ccccc1N1CCN(/N=C/c2ccc(O)c(O)c2)CC1	ALR H2O2 inh 100, PfM18AAP inh 63 (no result: IDE act)
CCOC(=O)Cc1c(C)c2ccc(N(CC)CC)cc2oc1=O	none
Cn1c(-c2ccccc2Br)n[nH]c1=S	ALR H2O2 inh 96 (no result: CaV13 ICDI inh)
COc1cc(OC)cc(C(=O)Nc2ccccc2C(=O)NCc2cccnc2)c1	none (no result: ALR H2O2 inh)
O=C(CSc1ncnc2ccccc12)NCCc1ccccc1	none
O=C(O)C1CCCN1S(=O)(=O)c1cccc(S(=O)(=O)N2CCCC2C(=O)O)c1 (centres undefined)	none
O=C(NC(c1ccc(-c2ccccc2)cc1)c1cnccn1)C1CCN(CCN2C(=O)c3ccccc3C2=O)CC1 (centres undefined)	none (no result: PolyA inhibitor, IDE inh, ALR H2O2 inh, IDE act, PfM18AAP inh)
C=CCOc1ccccc1CNc1ccc2[nH]c(=O)[nH]c2c1	ALR H2O2 inh 99
COc1cc2ccccc2nn1	none
CC(=O)Nc1ccc(NC(=O)c2ccccc2-n2cnnn2)cc1	none (no result: PolyA inhibitor, IDE inh, ALR H2O2 inh, PfM18AAP inh)
O=C(c1cnn(C(=O)COc2ccc(Cl)cc2)c1)c1ccccc1O	PfM18AAP inh 30
CCC(Sc1nnc(C)s1)C(=O)Nc1nccs1 (centres undefined)	none
CCN(CCCNC(=O)C1CCC(=O)N1C(C)C)c1cccc(C)c1 (centres undefined)	ALR H2O2 inh 99
COCC(C)NC(=O)c1cc(-c2cccc(OC)c2)on1 (centres undefined)	none
Cc1ccc(S(=O)(=O)c2cc3c(=O)n4ccccc4nc3n(C)c2=N)cc1	CaV13 ICDI inh 80
CCn1ncc(C2=NOC(C(=O)Nc3cccc(C(C)=O)c3)C2)c1C (centres undefined)	ALR H2O2 inh 97
Cc1ccc(S(=O)(=O)N[C@@H](C)CO)cc1	none (no result: PolyA inhibitor, IDE inh, ALR H2O2 inh, IDE act, PfM18AAP inh)
CC1Cc2nc(SCC(=O)N3CCc4ccccc43)n(C)c(=O)c2S1 (centres undefined)	ALR H2O2 inh 98
CCOCCCNCC(=O)Nc1ccccc1N1CCOCC1	ALR H2O2 inh 97 (no result: PolyA inhibitor)
Cn1ccnc1Sc1nc2ccccc2nc1NS(=O)(=O)c1ccccc1	PfM18AAP inh 29
N#CCCn1c(SCC(=O)Nc2ccc(N3CCOCC3)cc2)nc2ccccc21	ALR H2O2 inh 99
Cc1ccc(S(=O)(=O)Nc2cc(Cl)c(O)cc2C)cc1	none (no result: ALR H2O2 inh)
S=c1[nH]cc(-c2ccc(Cl)cc2)n1Cc1ccccc1	none
COc1ccc(NC(=O)COC(=O)CCCc2c[nH]c3ccccc23)cc1	ALR H2O2 inh 85
COc1ccccc1N1CCN(C/C(O)=C(\C#N)c2nc(-c3ccccc3)cs2)CC1	none
Cc1ccccc1NC(=O)C(C)OC(=O)CNS(=O)(=O)c1ccc(C#N)cc1 (centres undefined)	none (no result: PfM18AAP inh)
Cc1cc(C)cc(NC(=O)CCC(=O)Nc2cc(C)on2)c1	none (no result: CaV13 ICDI inh, ALR H2O2 inh)
COc1ccc(NC2CCCN(C(=O)CCc3cn[nH]c3)C2)cc1 (centres undefined)	ALR H2O2 inh 99
Cc1cccc(C)c1-c1ccc(CN2C(CC(C)C)C(=O)N(Cc3cn(CC4CCCCC4)nn3)CCS2(=O)=O)cc1 (centres undefined)	none (no result: PolyA inhibitor, IDE inh, ALR H2O2 inh, PfM18AAP inh)
Cc1ccc(COc2ccsc2-c2n[nH]c(=S)n2C)cc1	none
CC(C)CC1NC(=O)c2ccc(Cl)cc2-n2c1nc1ccc(Cl)cc1c2=O (centres undefined)	none (no result: PolyA inhibitor, IDE act, PfM18AAP inh)
CCOC(=O)CN1N=C(c2ccc(Cl)s2)CSC1=O	none
COC(=O)c1ccc2c(c1)C(C)(C)C(/C=C/c1ccccc1O)=[N+]2C	ALR H2O2 inh 87.2
COc1ccccc1OCC(=O)Nc1ncc(C)s1	none (no result: PolyA inhibitor, PfM18AAP inh)
Cc1c(N=C2SCC(=O)N2/N=C\c2ccc(Br)cc2)c(=O)n(-c2ccccc2)n1C	ALR H2O2 inh 92
FC(F)(F)c1cc(CCN2CCNC[C@H]2Cc2cccc3ccccc23)cc(C(F)(F)F)c1	IDE act 20 (no result: PfM18AAP inh)
CCOC(=O)N1CCC(Nc2c(NCCCN(CC)c3cccc(C)c3)c(=O)c2=O)CC1	ALR H2O2 inh 99
Cc1cc(C)c(C#N)c(Sc2nnnn2-c2ccccc2)n1	none
C=CCn1c(C(CCCC)CC(O)COCCC)n[nH]c1=S (centres undefined)	ALR H2O2 inh 92
